Source: PubChem (several laboratories)
SENP6 inh – SENP6 protease inhibitors, primary screen, biochemical, luminescence, uHTS; 330,000 tested, 1.8% active; AID 2599, 2010; Recombinant SENP6 catalytic domain, aminoluciferin luminescence; Sentrin-specific protease 6 (Homo sapiens), Q9GZR1; inhibition, % at 10 µM;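 active means inhibition above about 50% at the single tested dose, limit read from the data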;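 further: plate controls were DMSO wells with enzyme for no effect and DMSO wells lacking enzyme for full effect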
SENP8 block-1 – SENP8 protease inhibitors, primary screen, biochemical, luminescence; 330,000 tested, 1.2% active; Sentrin-specific protease 8 (Homo sapiens), Q96LD8; purified SENP8, Z-RLRGG-aminoluciferin cleavage; inhibition, % at 10 µM; in the data active means inhibition above about 50%
Target sequence (Q96LD8 whole entry, looked up): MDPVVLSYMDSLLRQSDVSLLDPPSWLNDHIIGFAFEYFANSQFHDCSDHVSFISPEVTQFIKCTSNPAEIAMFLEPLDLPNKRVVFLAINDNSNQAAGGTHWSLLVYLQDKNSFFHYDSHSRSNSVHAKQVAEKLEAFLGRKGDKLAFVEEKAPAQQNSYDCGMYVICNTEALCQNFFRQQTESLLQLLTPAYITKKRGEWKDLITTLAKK
SENP7 block – SENP7 protease inhibitors, primary screen, biochemical, luminescence, uHTS; Sentrin-specific protease 7 (Homo sapiens), Q9BQF6; recombinant SENP7, Z-RLRGG-aminoluciferin luminescence, 40 min; inhibition, % at 5 µM; 330,000 tested, 1.5% active; AID 434973, 2010;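 active means inhibition above about 50% at the single test dose, limit read from the data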;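 further: plate controls were DMSO with enzyme for no effect and no enzyme buffer wells for full effect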
HSP90 refold inh – HSP90 inhibitors, primary screen, cell lysate, luminescence; AID 1789, 2009; 290,000 tested, 0.91% active; inhibition, % at 5.6 µM; Rabbit reticulocyte lysate, luciferase refolding luminescence, 3 h; Heat shock protein HSP 90 (rabbit reticulocyte lysate; luciferase refolding);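 active means inhibition above the screen-wide mean plus 3 SD, computed separately per campaign, cut at about 16% in these data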;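 further: 0% = DMSO wells and 100% = 60 µM geldanamycin wells; inhibitors lower the luminescence because luciferase stays unfolded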
SENP8 block-2 – human SENP8 protease inhibitors, primary screen, biochemical, fluorescence, Nedd8 protein substrate, uHTS. 360,000 tested, 0.64% active. recombinant SENP8. inhibition, % at 20 µM. Sentrin-specific protease 8 (Homo sapiens), Q96LD8; in the data active means inhibition mostly above about 40%, no sharp cut-off; inactive means mostly below about 27%
SENP8 conf – SENP8 protease inhibitors, retest, confirmation, biochemical, luminescence, single concentration | 6,200 tested, 40% active | shares compounds with SENP7 block | AID 488912, 2010 | inhibition, % at 12.5 µM | Recombinant SENP8, Z-RLRGG-aminoluciferin luminescence, 60 min;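 active means mean inhibition across replicates above about 50%, limit read from the data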
SENP6 conf – SENP6 protease inhibitors, confirmation, biochemical, luminescence, single concentration; shares compounds with SENP7 block; recombinant SENP6, Z-RLRGG-aminoluciferin luminescence; inhibition, % at 12.5 µM; 6,200 tested, 58% active; AID 488915, 2010
SENP7 conf – SENP7 protease inhibitors, retest, confirmation, biochemical, luminescence, single concentration. shares compounds with SENP7 block. recombinant SENP7, Z-RLRGG-aminoluciferin luminescence, 40 min. inhibition, % at 12.5 µM. 6,200 tested, 69% active
Casp3 select – caspase-3 protease inhibitors, confirmation, selectivity assay for SENP inhibitor project, biochemical, single concentration | AID 488918, 2010 | inhibition, % at 12.5 µM | 6,200 tested, 60% active | purified caspase-3, Z-DEVD-aminoluciferin luminescence, 60 min | shares compounds with SENP7 block;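 active means mean inhibition above about 50%, limit read from the data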;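 further: plate controls were enzyme with DMSO for no effect and wells without caspase-3 for full effect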
Target sequence (P42574 28-227 limits assumed): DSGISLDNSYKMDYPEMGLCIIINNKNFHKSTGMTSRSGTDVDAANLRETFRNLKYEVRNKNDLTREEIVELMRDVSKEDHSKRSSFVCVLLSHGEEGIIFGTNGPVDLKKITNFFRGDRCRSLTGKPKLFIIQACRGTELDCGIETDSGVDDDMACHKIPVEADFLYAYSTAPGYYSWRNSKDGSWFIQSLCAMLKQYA
SENP luc ctr – interferes with luciferase luminescence in SENP counter-screen. shares compounds with SENP7 block. Pre-incubated SENP8/Z-RLRGG-aminoluciferin, luciferase luminescence interference. inhibition, % at 12.5 µM. 6,200 tested, 39% active;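 active means mean inhibition above about 50% when retested at one dose, limit read from the data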;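 further: plate controls were DMSO wells with completed reaction for no effect and substrate without enzyme for full effect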
An asterisk follows results filed as active; nt = no result given. Most compounds without a hit are left out; they make up all but 2.7% or so of the library.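 How the source made its calls, unless noted: active means mean inhibition above about 50% in the one-dose retest (limit read from the data); inactive means the rest.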

SMILES	SENP6 inh	SENP8 block-1	SENP7 block	HSP90 refold inh	SENP8 block-2	SENP8 conf	SENP6 conf	SENP7 conf	Casp3 select	SENP luc ctr
CC(C)CNC(=O)COCc1cc(-c2ccc3c(c2)OCO3)on1	16.0	-11.9	6.4	-2.4	1.8	nt	nt	nt	nt	nt
Cc1ccc2c(c1)Sc1c(ccc3ccccc13)N2	79.9*	56.3*	11.3	1.1	-76.2	1.9	18.2	3.7	29.6	11.5
O=C(O)c1ccc(-n2nnc3ccccc32)c([N+](=O)[O-])c1	-25.8	-8.5	-0.1	-1.6	10.2	nt	nt	nt	nt	nt
COc1ccc(C(=O)Nc2ccc(N3CCCC3)cc2)cc1Br	63.7*	59.9*	1.0	12.2	28.4	1.0	20.4	14.5	48.4	12.5
CN(NC(=O)c1ccco1)c1nc2ccccc2nc1C(F)(F)F	-11.9	-4.2	5.6	1.5	2.5	nt	nt	nt	nt	nt
O=[N+]([O-])c1cc(Cl)ccc1-c1nc(-c2ccncc2)no1	2.7	12.8	6.1	1.4	5.4	nt	nt	nt	nt	nt
Nc1ccc(N=Nc2ccccc2O)c(N)c1	82.9*	69.9*	79.3*	nt	39.9	76.8*	80.7*	94.7*	57.0*	82.2*
O=C(CN1C(=O)c2cccc([N+](=O)[O-])c2C1=O)N1CCc2ccccc2C1	nt	nt	nt	nt	5.3	nt	nt	nt	nt	nt
COc1ccc(-c2csc(NC(=O)c3ccccc3Br)c2C(=O)O)cc1	52.5*	29.8	5.8	-2.8	5.0	49.4	48.6	68.5*	47.9	61.6*
CC1CCCN(C(=O)CCS(=O)(=O)c2ccc3c(c2)n(C)c(=O)c(=O)n3C)C1 (configuration not stated)	5.7	10.7	-1.8	1.0	-39.4	nt	nt	nt	nt	nt
C=CCn1c(SCc2cccc(C#N)c2)nnc1-c1ccccc1O	-10.9	-9.2	12.1	3.0	4.9	nt	nt	nt	nt	nt
O=C(CCC(=O)OCCCC(F)(F)C(F)(F)F)Nc1ccccc1	-21.7	-0.4	99.3*	-1.9	15.5	-2.1	-1.2	-6.1	-4.6	-3.8
Cc1ccc(C(=O)Nc2ncc(Cc3ccccc3)s2)o1	71.2*	51.2*	62.8*	11.7	-9.9	6.5	68.1*	92.1*	62.4*	56.3*
COc1ccc(N2C(=S)NC3c4cc(Cl)ccc4OC2(C)C3C(=O)N(C)C)cc1 (configuration not stated)	4.1	3.4	-9.1	-1.7	3.3	nt	nt	nt	nt	nt
O=C(O)c1cccc(NC(=O)c2ccc(Cl)c(S(=O)(=O)N3CCCCCC3)c2)c1	85.0*	78.2*	84.5*	3.5	16.9	90.1*	89.3*	98.3*	55.0*	79.3*
Cc1cccc(-n2c(O)c(C=NCc3ccccn3)c3ccccc3c2=O)c1	1.5	6.7	-7.3	2.0	8.8	nt	nt	nt	nt	nt
O=C(Nc1ccc2c(c1)CCC2)Nc1ccc(F)cc1F	3.0	-19.0	70.2*	-2.1	9.9	10.7	13.8	41.1	28.1	8.5
Oc1c(Br)cc(Br)cc1C=Nc1ccc2[nH]ncc2c1	56.3*	32.4	28.0	4.9	-321.6	0.0	11.8	-5.3	5.0	3.4
Cc1cccc(OCC(=O)OCC(=O)N(CC(C)C)c2c(N)n(Cc3ccccc3)c(=O)[nH]c2=O)c1C	-8.7	-0.2	2.8	nt	15.5	nt	nt	nt	nt	nt
O=C(Nc1ccc(C(=O)N2CCCC2)cc1)c1ccc2c(c1)OCO2	86.5*	80.0*	90.9*	1.3	2.1	83.0*	86.3*	99.0*	95.9*	89.0*
O=C(CO/N=C/c1ccccc1)Nc1c(F)c(F)c(F)c(F)c1F	-0.6	0.8	2.2	-5.8	15.0	nt	nt	nt	nt	nt
